What was measured:
Conditions in all cases: concentration: 1 μM, replicates: in singlicate; n = 1
NDR1 = test system: T1, NDR1
T1 construct: gene STK38

NDR2 = test system: NDR2
NEK10 = test system: NEK10
NEK11 = test system: NEK11
NEK1 = test system: NEK1
NEK2 = test system: NEK2
NEK3 = test system: NEK3
NEK4 = test system: NEK4
NEK5 = test system: NEK5
NEK6 = test system: NEK6
NEK7 = test system: NEK7
NEK9 = test system: NEK9
NIK = test system: T2, NIK
T2 construct: gene MAP3K14

NIM1 = test system: T3, NIM1
T3 construct: gene MGC42105

NLK = test system: NLK
OSR1 = test system: T4, OSR1
T4 construct: gene OXSR1

PAK1 = test system: PAK1
PAK2 = test system: PAK2
PAK3 = test system: PAK3
PAK4 = test system: PAK4
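Note: KINOMEscan kinase panel screen.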

SMILES	%Inh (NDR1) [%]	%Inh (NDR2) [%]	%Inh (NEK10) [%]	%Inh (NEK11) [%]	%Inh (NEK1) [%]	%Inh (NEK2) [%]	%Inh (NEK3) [%]	%Inh (NEK4) [%]	%Inh (NEK5) [%]	%Inh (NEK6) [%]	%Inh (NEK7) [%]	%Inh (NEK9) [%]	%Inh (NIK) [%]	%Inh (NIM1) [%]	%Inh (NLK) [%]	%Inh (OSR1) [%]	%Inh (PAK1) [%]	%Inh (PAK2) [%]	%Inh (PAK3) [%]	%Inh (PAK4) [%]
Cl.O=C(Nc1cccc(-c2nn3ncccc3c2-c2ccnc(Nc3cccnc3)n2)c1)c1c(F)cccc1F [GSK312879]	0	0	7	0	0	14	0	23	0	0	7	0	24	11	15	23	15	19	9	0
Cc1ccc(-c2cc(-c3c[nH]nc3-c3ccccn3)ccn2)cc1 [GW684088]	20	47	0	30	0	0	8	0	11	0	0	0	47	17	22	5	14	18	0	19
COc1cc2nccc(Nc3ccc(NC(=O)c4ccc(C)cc4)c(O)c3)c2cc1OC.Cl [GW440132]	0	0	0	0	2	0	0	0	14	0	0	14	15	7	0	17	0	0	22	0
CC(=O)Nc1nc2cnc(Nc3cc(NC(=O)c4cccc(CCC#N)c4)ccc3C)nc2s1	0	22	13	0	0	2	7	0	0	14	6	0	0	0	0	0	0	0	7	5
COc1ccc(C2=C(Nc3cccc(C(=O)O)c3)C(=O)NC2=O)cc1 [SB-390765]	2	13	2	30	0	10	31	23	0	13	28	2	10	45	1	22	0	27	0	0
COC(=O)c1c(-c2ccccc2)c2cc(OC)ccc2c(=O)n1Cc1ccccc1	0	3	0	0	7	9	16	11	0	0	0	7	0	0	0	0	31	27	44	9
Cc1cccc(-c2nc(Nc3ccc4[nH]ncc4c3)c3ccccc3n2)n1 [GW857175]	26	5	54	7	0	4	18	27	8	3	5	0	11	30	1	25	0	2	0	6
COc1cccc(-c2cc(-c3c[nH]nc3-c3ccccn3)ccn2)c1 [GW680338]	16	19	4	0	0	0	5	13	14	0	0	1	19	21	6	0	0	0	9	9
CN1C(=O)C(Nc2ccc(Cl)c(C(=O)O)c2)=C(c2ccc(Cl)cc2)C1=O [SB-404290]	0	1	0	30	0	5	0	21	0	0	15	10	0	9	17	13	0	18	22	0
COc1cc2ncn(-c3cc(OCC4CCCO4)c(C(N)=O)s3)c2cc1OC (stereo not drawn) [GSK204607]	12	10	0	0	11	28	5	0	10	0	0	0	19	23	15	0	0	0	9	0
COc1cc(Nc2nccc(N3CCC(NC(=O)Nc4cc(C)ccc4C)C3)n2)cc(OC)c1OC (stereo not drawn) [GSK1379762]	0	0	20	0	22	25	9	4	91.6	1	54	32	32	27	0	9	11	4	29	0
NC(=O)c1nnc2ccccc2c1N	20	0	85	0	0	16	31	4	3	10	0	0	69	14	2	31	0	7	5	0
CN(C)CCN(C)C(=O)c1cc(-c2ccncc2)c(-c2ccc(Cl)c(O)c2)o1.Cl.Cl [SB-710397]	1	36	33	29	0	0	26	20	8	0	0	0	16	35	76	4	6	0	16	0
C[C@@H]1CCCCN1c1cc(-c2ccc3c(N)n[nH]c3c2)nc(N)n1 [GSK2258759]	24	12	0	0	0	3	10	0	8	0	0	0	7	0	23	0	6	0	0	0
CC(C)(C)c1ccc(C(=O)Nc2cn3cc(-c4cccnc4)ccc3n2)cc1	49	0	2	0	13	8	54	0	31	13	4	0	20	22	1	0	36	36	51	24
COc1ccc(CNC(=O)NC2CCN(c3ccnc(Nc4cc(OC)c(OC)c(OC)c4)n3)C2)cc1 (stereo not drawn) [GSK1379748]	21	44	6	18	8	0	20	30	93.1	0	15	15	25	0	17	0	3	0	0	0
Cn1ccc2ncnc(Oc3ccc(Nc4nc5ccccc5[nH]4)cc3)c21	0	10	0	0	0	0	0	99.9	0	0	0	0	0	0	4	0	14	0	0	0
Fc1cccc(COc2nnc(-c3ccc4c(c3)CCO4)o2)c1	0	4	0	0	10	0	12	0	0	0	19	3	0	0	6	0	27	55	16	15
Cc1cccc(-c2cc(Nc3ccncc3)c3ccccc3n2)n1 [GSK223675]	0	0	0	0	0	0	17	0	0	0	0	8	14	0	10	6	6	2	0	0
Cc1cccc(-c2nc(Nc3ccncc3)c3ccccc3n2)n1 [GW855857]	8	6	0	0	0	0	30	0	10	21	0	0	0	0	47	0	0	0	0	0
COc1cc2ncnc(Nc3ccc4nc(-c5ccccc5)[nH]c4c3)c2cc1OC.Cl [GW282450]	17	0	14	2	0	0	0	4	29	0	0	22	23	18	38	11	9	9	0	0

Source: PMC5540273 (PLoS ONE, 2017)
